# Results as given in PubChem BioAssay AID1159580 (chemical genetic matrix, 2015).
# Hit rate of the full screen: of about 5,500 compounds, about 2,000 (36%) were called active. Inconclusive results (about 18%) are left out. The list shows a part of the results. Unmarked numbers belong to inactive results. Cut-off read from the data, not from the text of the source: active = normalized growth mostly below about 0.91 (no sharp cut-off); inconclusive = no clear call, values can overlap the other calls; inactive = mostly above about 0.92.
# Assay: chemical genetic growth profiling, strain panel (AID 1159580);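 note: tested at 20 µM; growth read once vehicle control cultures reached saturation at 30 °C; 1 = growth at the plate median or of vehicle wells; lower values mean less growth of the strain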
# Settings: S. cerevisiae deletion strains, growth OD
# [1] = locus YAL040C, strain CLN3, active compounds read low
# [2] = locus YCL061C, strain MRC1 (second series), active compounds read low
# [3] = locus YDR363W, strain ESC2, active compounds read low
# [4] = locus YER002W, strain NOP16, active compounds read low
# [5] = locus YGR229C, strain SMI1, active compounds read low
# [6] = locus YJR075W, strain HOC1, active compounds read low
# [7] = locus YNL153C, strain GIM3, active compounds read low
# [8] = locus YNL175C, strain NOP13, active compounds read low
# [9] = locus YNL197C, strain WHI3, active compounds read low
# [10] = locus YNL224C, strain SQS1, active compounds read low
# [11] = locus YOR083W, strain WHI5 (second series), active compounds read low
# [12] = locus YGR078C, strain PAC10, active compounds read low
# [13] = locus YPL241C, strain CIN2, active compounds read low
smiles,measurement,setting,value
CCCCN1CCC(n2c(=O)[nH]c3ccccc32)CC1,normalized growth,[1],1.01
same,normalized growth,[2],1.01
same,normalized growth,[3],1.02
same,normalized growth,[4],0.994
same,normalized growth,[5],1.01
same,normalized growth,[6],1.02
same,normalized growth,"locus YMR263W, strain SAP30, active compounds read low",1
same,normalized growth,[7],0.952
same,normalized growth,[8],1.01
same,normalized growth,[9],1.03
same,normalized growth,[10],0.988
same,normalized growth,[11],1.01
O=c1[nH]c2ccccc2n1CCCN1CCC(n2c(=O)[nH]c3cc(Cl)ccc32)CC1,normalized growth,"locus YAL013W, strain DEP1, active compounds read low",0.982
same,normalized growth,"locus YAL021C, strain ccr4, active compounds read low",0.982
same,normalized growth,"locus YAL026C, strain drs2, active compounds read low",1.01
same,normalized growth,"locus YAL030W, strain snc1, active compounds read low",0.991
same,normalized growth,[1],1
same,normalized growth,"locus YBL061C, strain skt5, active compounds read low",0.981
same,normalized growth,"locus YBR009C, strain hhf1, active compounds read low",0.967
same,normalized growth,"locus YBR023C, strain chs3, active compounds read low",0.982
same,normalized growth,"locus YBR171W, strain sec66, active compounds read low",0.979
same,normalized growth,"locus YBR231C, strain swc5, active compounds read low",0.945
same,normalized growth,"locus YBR279W, strain paf1, active compounds read low",0.992
same,normalized growth,"locus YCL011C, strain gbp2, active compounds read low",0.987
same,normalized growth,"locus YCL016C, strain dcc1, active compounds read low",0.989
same,normalized growth,[2],1.01
same,normalized growth,"locus YCL069W, strain vba3, active compounds read low",0.978
same,normalized growth,"locus YCR088W, strain abp1, active compounds read low",0.983
same,normalized growth,"locus YDL005C, strain med2, active compounds read low",0.971
same,normalized growth,"locus YDL040C, strain nat1, active compounds read low",0.959
same,normalized growth,"locus YDR001C, strain nth1, active compounds read low",0.969
same,normalized growth,"locus YDR069C, strain doa4, active compounds read low",0.971
same,normalized growth,"locus YDR137W, strain rgp1, active compounds read low",1.05
same,normalized growth,"locus YDR159W, strain sac3, active compounds read low",0.956
same,normalized growth,"locus YDR195W, strain ref2",0.979
same,normalized growth,"locus YDR297W, strain sur2, active compounds read low",0.984
same,normalized growth,"locus YDR334W, strain swr1, active compounds read low",0.976
same,normalized growth,"locus YDR335W, strain msn5, active compounds read low",0.961
same,normalized growth,[3],1
same,normalized growth,"locus YDR392W, strain spt3, active compounds read low",0.942
same,normalized growth,"locus YEL003W, strain gim4, active compounds read low",0.976
same,normalized growth,"locus YEL037C, strain rad23, active compounds read low",0.974
same,normalized growth,"locus YEL061C, strain CIN8 (second series), active compounds read low",0.98
same,normalized growth,[4],0.997
same,normalized growth,"locus YER015W, strain faa2, active compounds read low",0.976
same,normalized growth,"locus YER016W, strain bim1, active compounds read low",1
same,normalized growth,"locus YER111C, strain swi4, active compounds read low",0.976
same,normalized growth,"locus YER155C, strain BEM2 (second series), active compounds read low",0.863 (active)
same,normalized growth,"locus YFR010W, strain ubp6, active compounds read low",0.951
same,normalized growth,"locus YGL167C, strain pmr1, active compounds read low",0.964
same,normalized growth,"locus YGL173C, strain kem1, active compounds read low",0.964
same,normalized growth,"locus YGL227W, strain vid30, active compounds read low",0.972
same,normalized growth,"locus YGL240W, strain doc1, active compounds read low",0.927
same,normalized growth,"locus YGL253W, strain hxk2, active compounds read low",1.01
same,normalized growth,[12],1.01
same,normalized growth,[5],1.01
same,normalized growth,"locus YHR013C, strain ard1, active compounds read low",0.965
same,normalized growth,"locus YHR027C, strain rpn1, active compounds read low",0.997
same,normalized growth,"locus YHR030C, strain SLT2, active compounds read low",1.02
same,normalized growth,"locus YHR079C, strain IRE1, active compounds read low",0.994
same,normalized growth,"locus YHR142W, strain chs7, active compounds read low",0.981
same,normalized growth,"locus YJL092W, strain hpr5, active compounds read low",0.965
same,normalized growth,"locus YJL095W, strain BCK1 (second series), active compounds read low",0.982
same,normalized growth,"locus YJL095W, strain BCK1, active compounds read low",0.997
same,normalized growth,"locus YJL115W, strain asf1, active compounds read low",0.994
same,normalized growth,"locus YJL129C, strain trk1, active compounds read low",0.916
same,normalized growth,"locus YJL154C, strain vps35, active compounds read low",0.958
same,normalized growth,"locus YJL164C, strain tpk1, active compounds read low",0.997
same,normalized growth,"locus YJL166W, strain qcr8, active compounds read low",0.929
same,normalized growth,"locus YJL187C, strain SWE1, active compounds read low",0.978
same,normalized growth,"locus YJR066W, strain TOR1, active compounds read low",0.932
same,normalized growth,"locus YKL160W, strain elf1, active compounds read low",0.964
same,normalized growth,"locus YKR026C, strain gcn3, active compounds read low",0.982
same,normalized growth,"locus YKR091W, strain srl3, active compounds read low",0.984
same,normalized growth,"locus YLL001W, strain dnm1, active compounds read low",0.917
same,normalized growth,"locus YLL026W, active compounds read low",0.969
same,normalized growth,"locus YLL041C, strain sdh2, active compounds read low",0.988
same,normalized growth,"locus YLR027C, strain aat2, active compounds read low",0.972
same,normalized growth,"locus YLR113W, strain HOG1, active compounds read low",1
same,normalized growth,"locus YLR221C, strain rsa3, active compounds read low",1.01
same,normalized growth,"locus YLR258W, strain gsy2, active compounds read low",0.998
same,normalized growth,"locus YLR262C, strain YPT6 (second series), active compounds read low",0.999
same,normalized growth,"locus YLR320W, strain mms22, active compounds read low",1
same,normalized growth,"locus YLR342W, strain FKS1, active compounds read low",0.933
same,normalized growth,"locus YLR357W, strain rsc2, active compounds read low",0.937
same,normalized growth,"locus YLR370C, strain arc18, active compounds read low",0.966
same,normalized growth,"locus YLR384C, strain iki3, active compounds read low",0.978
same,normalized growth,"locus YML120C, strain ndi1, active compounds read low",0.962
same,normalized growth,"locus YMR058W, strain fet3, active compounds read low",0.959
same,normalized growth,"locus YMR125W, strain sto1, active compounds read low",1.02
same,normalized growth,"locus YMR129W, active compounds read low",0.982
same,normalized growth,"locus YMR205C, strain PFK2, active compounds read low",0.978
same,normalized growth,"locus YMR231W, strain pep5, active compounds read low",0.977
same,normalized growth,"locus YMR307W, strain GAS1, active compounds read low",0.992
same,normalized growth,"locus YNL071W, strain lat1, active compounds read low",0.989
same,normalized growth,[8],1.01
same,normalized growth,"locus YNL183C, strain NPR1, active compounds read low",0.955
same,normalized growth,[9],1.02
same,normalized growth,"locus YNL209W, strain ssb2, active compounds read low",0.992
same,normalized growth,[10],1
same,normalized growth,"locus YNL248C, strain rpa49, active compounds read low",0.996
same,normalized growth,"locus YNL322C, strain KRE1 (second series), active compounds read low",0.975
same,normalized growth,"locus YNR049C, strain mso1, active compounds read low",0.983
same,normalized growth,"locus YOR001W, strain rrp6, active compounds read low",0.952
same,normalized growth,"locus YOR070C, strain gyp1, active compounds read low",0.991
same,normalized growth,"locus YOR080W, strain dia2, active compounds read low",0.96
same,normalized growth,[11],0.926
same,normalized growth,"locus YOR083W, strain WHI5, active compounds read low",0.911
same,normalized growth,"locus YOR106W, strain vam3, active compounds read low",0.927
same,normalized growth,"locus YOR231W, strain MKK1, active compounds read low",1.01
same,normalized growth,"locus YOR265W, strain rbl2, active compounds read low",0.986
same,normalized growth,"locus YOR270C, strain vph1, active compounds read low",0.936
same,normalized growth,"locus YOR290C, strain snf2, active compounds read low",0.988
same,normalized growth,"locus YPL051W, strain arl3, active compounds read low",0.971
same,normalized growth,"locus YPL078C, strain atp4, active compounds read low",0.926
same,normalized growth,"locus YPL106C, strain sse1, active compounds read low",0.998
same,normalized growth,"locus YPL240C, strain hsp82, active compounds read low",0.997
same,normalized growth,[13],1.01
same,normalized growth,"locus YPL256C, strain CLN2, active compounds read low",0.995
O=C(OC1CCN(CCCl)CC1)C(c1ccccc1)c1ccccc1,normalized growth,[1],0.993
same,normalized growth,[2],0.988
same,normalized growth,"locus YDR150W, strain NUM1, active compounds read low",0.986
same,normalized growth,[3],0.986
same,normalized growth,[4],1
same,normalized growth,[12],0.994
same,normalized growth,[6],0.995
same,normalized growth,"locus YNL128W, strain TEP1, active compounds read low",0.997
same,normalized growth,[7],0.969
same,normalized growth,[8],1.01
same,normalized growth,[9],1.03
same,normalized growth,[10],0.99
same,normalized growth,[11],0.996
same,normalized growth,[13],0.99
